Test systems include T-47D breast; BT-549 breast; MDA-MB-435 melanoma; SW-620 colon; MCF7 breast; HCT-116 colon; HCC-2998 colon; KM12 colon.
What all share (assay): NCI-60 one-dose screen, 48 h (100 = growth as untreated, 0 = no growth, -100 = all killed)
Settings in all cases: 10 µM

This is part of a sample that, as a whole, favours compounds with a hit. Of some 83,000 tested, about 20% had one in any assay.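 Assay: single dose, 48 h. Readout: percent growth (0 = no net growth; negative = cell death). Active: <10.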 Unmarked numbers belong to inactive results. Active and inactive are the calls of the source.

Consider `O=CNc1c(Cl)cc2c(c1Cl)Cc1cc([N+](=O)[O-])ccc1-2`, for which the growth in the assay with T-47D breast is 30.6%; with BT-549 breast it was 95.8%; in the assay on MDA-MB-435 melanoma, 2.37% (active); in the assay on SW-620 colon, 41.4%; in the assay with MCF7 breast, 15.3%; in the assay with HCT-116 colon it was 6.23% (active). Besides, the results for the growth in the assay with HCC-2998 colon and in the assay on KM12 colon were 92.5% and 25.6%, respectively.

Turning to `Cc1ccc(S(=O)(=O)N2CCc3ccccc3CC2)cc1`, the growth in the assay with T-47D breast is 63.1%; with BT-549 breast, 64.7%; in the assay with MDA-MB-435 melanoma it was 101%; with SW-620 colon, 97.6%; with MCF7 breast it was 60.7%; in the assay on HCT-116 colon it was 68.5%. Moreover, the growth in the assay with HCC-2998 colon is 91%; in the assay with KM12 colon, 94.3%.

For the molecule `COc1ccc(-c2oncc2-c2cc(OC)c3c(c2)OCO3)cc1`, the growth in the assay on T-47D breast was 34.7%; with BT-549 breast, 2.88% (active); with MDA-MB-435 melanoma, -35.5% (active); in the assay with SW-620 colon it was 16.4%; with MCF7 breast, 18%; with HCT-116 colon, 14.1%. For the same molecule, the growth in the assay with HCC-2998 colon was 56%; with KM12 colon, 31.3%.

For the molecule `O=C(NC1CCN(Cc2ccccc2)CC1)c1cc(-c2ccncc2)nc2ccc(Cl)cc12`, the growth in the assay with T-47D breast was 29.8%; in the assay with BT-549 breast, 35.4%; with MDA-MB-435 melanoma, 28%; in the assay on SW-620 colon it was 23.5%; with MCF7 breast, 17.7%; with HCT-116 colon it was 9.97% (active). Moreover, the growth was 44.4% in the assay with HCC-2998 colon and 26.1% in the assay with KM12 colon.

Consider `COc1ccc(-c2cc(=O)n(-c3nc4ccccc4[nH]3)[nH]2)cc1OC`, for which the growth is 94.5% in the assay on T-47D breast; 76.2% with BT-549 breast; 50.6% with MDA-MB-435 melanoma; 77.8% in the assay with SW-620 colon; 74.4% in the assay on MCF7 breast; 74.6% with HCT-116 colon. The growth in the assay with HCC-2998 colon is 102%; in the assay with KM12 colon, 105%.

On to `Clc1cc(Cl)c(Cl)c(-c2nc(-c3cccnc3)cs2)c1`, for which the growth is -7.29% (active) in the assay on T-47D breast; 98.3% with BT-549 breast; 4.27% (active) in the assay with MDA-MB-435 melanoma; 46.2% with SW-620 colon; 63.6% with MCF7 breast; 40.2% in the assay on HCT-116 colon. Also, the growth in the assay on KM12 colon is 103%.

As to `O=c1c2cccc3c(Nc4ccc(Br)cn4)ccc(c32)c2nc3ccccc3n12`, the growth with T-47D breast was 18.9%; in the assay on BT-549 breast it was 84.4%; with MDA-MB-435 melanoma, 97%; in the assay on SW-620 colon it was 94.8%; in the assay with MCF7 breast, 4.15% (active); in the assay with HCT-116 colon, 88.2%. In addition, the growth in the assay on KM12 colon is 77.2%.

As to `C/C(=N\NC(=S)N1CCCC1)c1ccccn1`, the growth was 18.3% with T-47D breast; 28.1% with BT-549 breast; 19.2% in the assay on MDA-MB-435 melanoma; 22.6% in the assay on SW-620 colon; 14.2% in the assay on MCF7 breast; 22.3% with HCT-116 colon. Also, the growth in the assay on HCC-2998 colon was 14.7%; in the assay with KM12 colon, 17.4%.

Regarding `CCSc1nc2c([nH]1)c(=O)n(C)c(=S)n2C`, the growth in the assay with T-47D breast is 99.6%; with BT-549 breast it was 118%; in the assay with MDA-MB-435 melanoma it was 109%; in the assay on SW-620 colon it was 102%; in the assay with MCF7 breast, 113%; in the assay on HCT-116 colon it was 114%. For the same molecule, the growth in the assay with HCC-2998 colon was 106%; in the assay with KM12 colon, 103%.

`CCCn1c(=O)c2c(nc(-c3cccc(OCCCCl)c3)n2C)n(CCC)c1=O`: the growth in the assay on T-47D breast was 15.8%; with BT-549 breast, 67.9%; in the assay with MDA-MB-435 melanoma, 82.5%; in the assay on SW-620 colon, 76.6%; in the assay on MCF7 breast, 84.6%; with HCT-116 colon, 36.4%. For the same molecule, in the assay with KM12 colon, the growth is 76.2%.

Turning to `Cc1cc(=O)oc2cc(OCc3cn(CC(O)CO)nn3)ccc12` (stereo not drawn), the growth in the assay with T-47D breast is 86.8%; with BT-549 breast, 97.5%; with MDA-MB-435 melanoma it was 116%; in the assay with SW-620 colon it was 74%; with MCF7 breast, 109%; with HCT-116 colon it was 98.8%. Besides, the growth in the assay with KM12 colon was 111%.

Regarding `N#CN1CC[C@H](C(=O)Nc2ncc(-c3ccncc3)s2)C1`, the growth was -23.4% (active) in the assay on T-47D breast; -14.7% (active) in the assay with BT-549 breast; 6.91% (active) in the assay with MDA-MB-435 melanoma; 7.08% (active) in the assay on SW-620 colon; 2.99% (active) in the assay on MCF7 breast; 1.83% (active) in the assay with HCT-116 colon. The growth in the assay on HCC-2998 colon is 4.61% (active); with KM12 colon it was -1.2% (active).

Consider `CCCCOCCOCCOCc1cc2c(cc1Br)OCO2`, for which the growth was 88% in the assay with T-47D breast; 110% in the assay with BT-549 breast; 108% in the assay with MDA-MB-435 melanoma; 100% with SW-620 colon; 90.2% in the assay with MCF7 breast; 94.9% with HCT-116 colon. The growth is 108% with HCC-2998 colon and 97.7% in the assay on KM12 colon.

Consider `COc1ccc2c(c1)/C(=C/c1cc(OC)c(OC)c(OC)c1)C(=O)N2C`, for which the growth with T-47D breast is -11.1% (active); with BT-549 breast, 57.1%; in the assay with MDA-MB-435 melanoma it was -50.3% (active); in the assay on SW-620 colon, 1.64% (active); in the assay with MCF7 breast, 4.54% (active); with HCT-116 colon, 19.3%. In the assay on KM12 colon, the growth is -20.8% (active).

Consider `COc1ccc(Nc2ccnc(N3CCN(c4ccnc5cc(Cl)ccc45)CC3)n2)cc1`, for which the growth in the assay with T-47D breast is -7.73% (active); with BT-549 breast, -11.5% (active); in the assay with MDA-MB-435 melanoma, -4.38% (active); with SW-620 colon, 7.57% (active); with MCF7 breast, 2.5% (active); in the assay with HCT-116 colon, 0.434% (active). In the assay with KM12 colon, the growth was 2.49% (active).

Consider `C[C@]12CC[C@H]3[C@@H](CC=C4C[C@@H](O)CC[C@@]43C)[C@@H]1CC[C@@H]2C(=O)C/C=N/O`, for which the growth in the assay on T-47D breast is 77.2%; in the assay on BT-549 breast it was 90.2%; with MDA-MB-435 melanoma it was 97.1%; in the assay with SW-620 colon, 102%; with MCF7 breast, 95.6%; in the assay with HCT-116 colon it was 79.1%. Further, in the assay with KM12 colon, the growth was 96.6%.

In the case of `COc1ccc(-c2nnc(SC/C(=N\O)c3ccccc3)o2)cc1`, the growth is 91.8% with T-47D breast; 100% in the assay on BT-549 breast; 106% in the assay with MDA-MB-435 melanoma; 103% with SW-620 colon; 104% with MCF7 breast; 91.6% in the assay with HCT-116 colon. Further, the growth in the assay on HCC-2998 colon was 94%; with KM12 colon, 86.2%.

With `CCOc1nc(-c2ccccc2)cc2c(O)c(C(=O)NC(C)C)[nH]c(=O)c12`, the growth in the assay on T-47D breast was 97.3%; in the assay with BT-549 breast, 147%; with MDA-MB-435 melanoma it was 105%; in the assay on SW-620 colon, 96.1%; in the assay with MCF7 breast, 98.9%; in the assay on HCT-116 colon, 101%. Besides, the growth in the assay with KM12 colon is 106%.

As for `Cc1cc(C)c(/C=C2\C(=O)Nc3ccc(NC(=O)CCCCCCC(=O)NO)cc32)[nH]1`, the growth in the assay on T-47D breast is 15.3%; with BT-549 breast, 47.5%; in the assay on MDA-MB-435 melanoma, 2.24% (active); in the assay on SW-620 colon, 5.42% (active); in the assay with MCF7 breast it was 12.2%; in the assay with HCT-116 colon, -77.2% (active). Further, in the assay on KM12 colon, the growth was 60.2%.

As for `COc1ccc(-c2nsc3c2NC(=O)CC3c2ccc(Cl)cc2)cc1` (stereo not drawn), the growth in the assay on T-47D breast is 69.1%; with BT-549 breast, 73.5%; in the assay with MDA-MB-435 melanoma, 81%; in the assay with SW-620 colon it was 103%; in the assay with MCF7 breast, 88.4%; in the assay on HCT-116 colon, 85.8%. Also, the values for the growth with HCC-2998 colon and with KM12 colon were 93.2% and 82.7%, respectively.

With `c1ccc(CNc2nc(Nc3ccc(-c4nc5ccccc5[nH]4)cc3)c3cn[nH]c3n2)cc1`, the growth in the assay on T-47D breast is -30.6% (active); in the assay with BT-549 breast it was -24.8% (active); in the assay on MDA-MB-435 melanoma it was -6.74% (active); with SW-620 colon, 7.33% (active); in the assay on MCF7 breast, 1.71% (active); with HCT-116 colon, -54.5% (active). For the same molecule, the values for the growth in the assay with HCC-2998 colon and in the assay on KM12 colon were -5.53% (active) and 9.4% (active), respectively.

For `Nc1ccc2c(c1)Cc1cc(N)c(Cl)cc1-2`, the growth in the assay with T-47D breast is 54.3%; in the assay on BT-549 breast it was 90.3%; in the assay on MDA-MB-435 melanoma, 94.3%; in the assay with SW-620 colon, 108%; in the assay on MCF7 breast it was 42.6%; with HCT-116 colon it was 100%. In addition, the growth with KM12 colon was 108%.

Turning to `O=C(/C=C/c1ccc(Cl)cc1)c1ccc(Br)cc1`, the growth in the assay with T-47D breast was 79.7%; in the assay with BT-549 breast, 102%; in the assay on MDA-MB-435 melanoma, 99.1%; in the assay with SW-620 colon it was 102%; in the assay with MCF7 breast, 26.3%; with HCT-116 colon, 75.5%. The growth with HCC-2998 colon is 95%; in the assay with KM12 colon it was 93.8%.

`COC(=O)c1c(C)nc(Nc2nc3ccccc3s2)nc1-c1ccc(Cl)cc1Cl`: the growth in the assay with T-47D breast was 105%; in the assay on BT-549 breast, 101%; in the assay on MDA-MB-435 melanoma, 111%; with SW-620 colon, 104%; in the assay on MCF7 breast, 78.5%; in the assay with HCT-116 colon, 98.4%. In addition, the growth in the assay on KM12 colon is 103%.

In the case of `C(=C\c1nc2ccccc2s1)/c1ccc(N2CCOCC2)s1`, the growth in the assay with T-47D breast is 1.72% (active); with BT-549 breast it was 89.5%; in the assay on MDA-MB-435 melanoma, 64.9%; in the assay on SW-620 colon, 101%; with MCF7 breast, 80.2%; with HCT-116 colon, 55.4%. Besides, the growth in the assay with KM12 colon was 48.6%.

In the case of `O=C/C=C/c1ccc([N+](=O)[O-])cc1Cl`, the growth is 86.4% in the assay with T-47D breast; 106% in the assay with BT-549 breast; 95.9% with MDA-MB-435 melanoma; 90% with SW-620 colon; 62.8% with MCF7 breast; 2.9% (active) with HCT-116 colon. Also, the growth in the assay on HCC-2998 colon was 111%; in the assay on KM12 colon, 95.6%.

Regarding `CCOc1nc(-c2ccccc2)cc2c(O)c(C(=O)NCCCO)[nH]c(=O)c12`, the growth in the assay with T-47D breast was 97.4%; in the assay with BT-549 breast, 97.6%; in the assay with MDA-MB-435 melanoma, 94.9%; in the assay with SW-620 colon, 96.4%; in the assay with MCF7 breast, 90.3%; in the assay on HCT-116 colon it was 98.9%. Besides, in the assay on KM12 colon, the growth was 99.1%.

These data come from PubChem BioAssay (NCI).
